# According to the supplement of paper PMC9023506:
# Where a name gives a salt, the structure may show the parent alone.
# Test system: Danio rerio larvae (5 dpf)
# Test: optomotor response to red moving lines, difference vs DMSO (percentage points (treated minus DMSO)); higher = more of the behaviour than the DMSO vehicle control
# Conditions: 10 µM; exposure time: 3 h pre-incubation + 3 h imaging
# Experimental: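 5-dpf wild-type zebrafish larvae were imaged in 96-well plates. They were treated with 190 Tocris FDA-approved drugs at 10 µM (1 µl/ml DMSO) for 3 h before and 3 h during imaging at 28.5 °C, 48 larvae per drug. Automated image analysis gave % time moving and optomotor responses. Values are drug group mean minus DMSO vehicle mean (n=844), in percentage points, for 10 behaviours.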
row,SMILES,optomotor response to red moving lines
1,Cc1cn([C@H]2C=C[C@@H](CO)O2)c(=O)[nH]c1=O [Stavudine],9.7
2,CN1CC2c3ccccc3Oc3ccc(Cl)cc3C2C1 (stereo not given) [Asenapine maleate],-5.48
3,CC[C@H]1OC(=O)[C@H](C)[C@@H](O[C@H]2C[C@@](C)(OC)[C@@H](O)[C@H](C)O2)[C@H](C)[C@@H](O[C@@H]2O[C@H](C)C[C@H](N(C)C)[C@H]2O)[C@](C)(O)C[C@@H](C)CN(C)[C@H](C)[C@@H](O)[C@]1(C)O [Azithromycin],-11.1
4,CC#C[C@]1(O)CC[C@H]2[C@@H]3CCC4=CC(=O)CCC4=C3[C@@H](c3ccc(N(C)C)cc3)C[C@@]21C [Mifepristone],3.5
5,Cn1nnc2c(C(N)=O)ncn2c1=O [Temozolomide],2.24
6,C#C[C@]1(O)CC[C@H]2[C@@H]3CCC4=CC(=O)CC[C@@H]4[C@H]3CC[C@@]21CC [Levonorgestrel],4.27
7,COc1cc2ncnc(Nc3ccc(F)c(Cl)c3)c2cc1OCCCN1CCOCC1 [Iressa],1.01
8,Cc1ccccc1C(=O)Nc1ccc(C(=O)N2CCCC(O)c3cc(Cl)ccc32)c(C)c1 (stereo not given) [Tolvaptan],-7.01
9,CC(=O)Oc1ccccc1C(=O)O [Aspirin],7.38
10,O=C(O)c1cc(/N=N/c2ccc(S(=O)(=O)Nc3ccccn3)cc2)ccc1O [Sulfasalazine],2.01
11,CNCc1ccc(-c2[nH]c3cc(F)cc4c3c2CCNC4=O)cc1 [Rucaparib camsylate],2.5
12,OC(CNCC(O)C1CCc2cc(F)ccc2O1)C1CCc2cc(F)ccc2O1 (stereo not given) [Nebivolol hydrochloride],-16.2
13,COc1cc2nccc(Oc3ccc(NC(=O)C4(C(=O)Nc5ccc(F)cc5)CC4)cc3)c2cc1OC,-13.9
14,CCCCNc1cc(C(=O)O)cc(S(N)(=O)=O)c1Oc1ccccc1 [Bumetanide],19.3
15,Clc1ccc2nsnc2c1NC1=NCCN1 [Tizanidine hydrochloride],18.1
16,CC(C)c1nc(CN(C)C(=O)N[C@H](C(=O)N[C@@H](Cc2ccccc2)C[C@H](O)[C@H](Cc2ccccc2)NC(=O)OCc2cncs2)C(C)C)cs1 [Ritonavir],-2.77
17,CC(C)c1ccc2oc3nc(N)c(C(=O)O)cc3c(=O)c2c1 [Amlexanox],-3.59
18,CC(C)Nc1cccnc1N1CCN(C(=O)c2cc3cc(NS(C)(=O)=O)ccc3[nH]2)CC1 [Delavirdine mesylate],-0.668
19,CO[C@H]1/C=C/O[C@@]2(C)Oc3c(C)c(O)c4c(O)c(c5c(nc6cc(C)ccn65)c4c3C2=O)NC(=O)/C(C)=C\C=C\[C@H](C)[C@H](O)[C@@H](C)[C@@H](O)[C@@H](C)[C@H](OC(C)=O)[C@@H]1C [Rifaximin],0.313
20,CCCCCCCCc1ccc(CCC(N)(CO)CO)cc1,2.93

row,SMILES,optomotor response to red moving lines
1,CCCC1O[C@@H]2C[C@H]3[C@@H]4CCC5=CC(=O)C=C[C@]5(C)[C@H]4[C@@H](O)C[C@]3(C)[C@]2(C(=O)CO)O1 (stereo not given in full) [Budesonide],12
2,CN1CCC[C@@H]1Cc1c[nH]c2ccc(CCS(=O)(=O)c3ccccc3)cc12 [Eletriptan hydrobromide],4.39
3,Nc1nc(NC2CC2)c2ncn([C@H]3C=C[C@@H](CO)C3)c2n1 [Abacavir hemisulfate],-1.56
4,Clc1ccccc1C(c1ccccc1)(c1ccccc1)n1ccnc1 [Clotrimazole],26.3
5,Nc1nc(Cl)nc2c1ncn2[C@@H]1O[C@H](CO)[C@@H](O)[C@@H]1F [Clofarabine],1.11
6,Clc1ccc(COC(Cn2ccnc2)c2ccc(Cl)cc2Cl)c(Cl)c1 (stereo not given) [Miconazole nitrate],-8.36
7,COC(c1ccccc1)(c1ccccc1)[C@H](Oc1nc(C)cc(C)n1)C(=O)O [Ambrisentan],-4.02
8,CC(C)CN(C[C@@H](O)[C@H](Cc1ccccc1)NC(=O)O[C@H]1CO[C@H]2OCC[C@H]21)S(=O)(=O)c1ccc(N)cc1 [Darunavir],4.11
9,OCCN1C[C@H](O)[C@@H](O)[C@H](O)[C@H]1CO [Miglitol],9.81
10,NC(=O)c1ncn([C@@H]2O[C@H](CO)[C@@H](O)[C@H]2O)n1 [Ribavirin],7.68
11,CCOC(=O)c1ncn2c1CN(C)C(=O)c1cc(F)ccc1-2 [Flumazenil],-7.04
12,CC(=O)O[C@]1(C(C)=O)CC[C@H]2[C@@H]3C=C(C)C4=CC(=O)CC[C@]4(C)[C@H]3CC[C@@]21C [Megestrol Acetate],3.71
13,CC(CCc1ccc(O)cc1)NCCc1ccc(O)c(O)c1 (stereo not given) [Dobutamine hydrochloride],5.06
14,CS(=O)(=O)CCNCc1ccc(-c2ccc3ncnc(Nc4ccc(OCc5cccc(F)c5)c(Cl)c4)c3c2)o1 [Lapatinib],0.000688
15,CCCc1nc(C(C)(C)O)c(C(=O)O)n1Cc1ccc(-c2ccccc2-c2nnn[nH]2)cc1 [Olmesartan],-10.3
16,Nc1ncn([C@H]2C[C@H](O)[C@@H](CO)O2)c(=O)n1 [Decitabine],-3.68
17,N#Cc1ccc2[nH]cc(CCCCN3CCN(c4ccc5oc(C(N)=O)cc5c4)CC3)c2c1 [Vilazodone hydrochloride],12.8
18,Cc1ccc(-c2cc(C(F)(F)F)nn2-c2ccc(S(N)(=O)=O)cc2)cc1 [Celecoxib],-3.89
19,CN1CCN2c3ncccc3Cc3ccccc3C2C1 (stereo not given) [Mirtazapine],-3.88
20,CC(=O)Nc1ccc(O)cc1 [Acetaminophen],-2.99
